The campaign covered roughly 360,000 compounds. About 420 (0.12%) were called active. Many of the other results were omitted from the sample, so actives are more common in it than they were. A number with no mark means an inactive call. Cut-off read from the data, not from the text of the source: active = inhibition above about 30%; inconclusive = no clear call, values can overlap the other calls; inactive = below that.
The compounds below were run against Lethal factor (Bacillus anthracis) (UniProt P15917) (assay: anthrax lethal factor cleavage blockers – biochemical, multiplex microsphere, MLPCN library, primary screen (AID 588501; note: plate controls were buffer without enzyme for full effect and enzyme alone for no effect)). Details: multiplex microsphere protease cleavage assay, LF; at 10 µM; hits give high values.

Compound | inhibition
O=C1NC[C@H](CCCCN2C[C@H](Cc3ccc(O)cc3)N(CCc3ccccc3)C(=O)C2=O)N(CCc2ccccc2)C1=O | -11.9%
O=C(c1ccc(F)cc1)n1c(=S)nc2ccccn21 | -9.4%
CCCCC(=O)Nc1ccc2c(c1)C(=O)NC2=O | -3.5%
OC(c1ccccc1)C(CN1CCOCC1)c1ccccc1 (stereo not given) | -9.8%
Cc1cc(Br)ccc1NC(=O)CN(C)C(=O)CN1C(=O)NC2(CCCC2)C1=O | 1.3%
COc1ccccc1CNC(=O)c1cc(-c2cc(F)ccc2OC)n[nH]1 | -4.6%
COc1ccc(CNC(=O)C(NS(=O)(=O)c2cccc3nsnc23)C(C)C)cc1 (stereo not given) | 0.7%
O=C(N/C(=C\c1ccc([N+](=O)[O-])cc1)C(=O)N1CCCCC1)c1ccco1 | 14.4%
COc1ccc(N(CC(=O)NCCSCc2cccc(Cl)c2)S(C)(=O)=O)cc1 | 34.3% (active)
Cc1cc(C)c2nc(SCC(=O)N(C)C3CCS(=O)(=O)C3)cc(C)c2c1 (stereo not given) | 0.4%
CCc1ccccc1NC(=O)CSc1nnc(CCNC(=O)OC(C)(C)C)o1 | -3.1%
CCN(CC)C(=O)C1=C(C)N(Cc2ccc(OC)cc2)C(=O)C(CC(=O)NCCCCc2ccccc2)C1 (stereo not given) | -3.9%
Cc1cc2nc(SCCN3CCOCC3)[nH]c2cc1C | 7.8%
Cc1ccc2cc(CCNC(=O)c3c(-c4ccccc4Cl)noc3C)c(=O)[nH]c2c1 | -10.3%
CN1/C(=c2/s/c(=C3/C(=O)N(c4ccccc4)NC3=Nc3ccccc3)n(C)c2=O)C(C)(C)c2ccccc21 | -14.6%
O=S(=O)(c1cccc(S(=O)(=O)N2CCC(n3nnc4ccccc43)CC2)c1)N1CCCCC1 | 4.7%
NS(=O)(=O)c1ccc(-c2ccc(/C=C3\SC(=O)NC3=O)o2)cc1 | -4.1%
CC(C)(C)OC(=O)NC(Cc1ccccc1)C(=O)NC(CSC1CCCCO1)C(=O)NN (stereo not given) | 39.5% (active)
Cc1ccc(C(=O)O)cc1-c1ccc(/C=C2\SC(=O)N(CC(=O)Nc3ccc4c(c3)OCO4)C2=O)o1 | -2.8%
O=C(NCc1ccncc1)C(=O)NCC1OCCN1S(=O)(=O)c1ccc(Br)cc1 (stereo not given) | -6.7%
COc1ccc2[nH]c(=O)c(C3c4cc(OC)c(OC)cc4CCN3C(=O)c3ccco3)cc2c1 (stereo not given) | -1.5%
O=C(CC(c1ccccc1)c1cc(Cl)ccc1O)NCCN1CCOCC1 (stereo not given) | -5.6%
CCCCN1CC(COc2ccccc2)Oc2cccc(F)c2S1(=O)=O (stereo not given) | -2.2%

Compound | inhibition
NC1=NC(=O)C(Cc2cccc(Cl)c2Cl)S1 (stereo not given) | -6.2%
Cc1cc(C)cc(OCc2nnc(SCC(=O)OC3CCCCC3)o2)c1 | -14.4%
O=C(Nc1cccc(F)c1)[C@@H]1CCCN1 | 41.3% (active)
OCC[C@H]1C[C@@H](O)[C@H](O)[C@@]2(OCCc3ccccc32)O1 | 3.4%
COC(=O)c1ccc(CSc2nc3cc(Cl)ccc3o2)cc1 | -2.5%
OC(c1ccc(Cl)cc1)C(CN1CCOCC1)c1ccccc1 (stereo not given) | 40.7% (active)
COc1ccc(C2c3[nH]c4ccccc4c3CCN2CCCn2cccn2)cc1C (stereo not given) | 1.2%
O=C(CNC(=O)c1ccccc1F)c1ccc(Br)cc1 | 0.4%
O=C(O)C1CCCN(CCC=C(c2ccccc2)c2ccccc2)C1 (stereo not given) | -6.7%
CCOC(=O)c1ccc(NC(=S)N2CCN(c3ccccn3)CC2)cc1 | -15.7%
Nc1cccc(-c2cncc(N3CCN(Cc4ccccn4)CC3)n2)c1 | -2.8%
O=C(Nc1cccc(F)c1)c1coc(=O)c(Br)c1 | 0.1%
CNC(=O)c1c(NC(NC(=O)c2ccco2)C(=O)c2ccc(Cl)cc2)sc2c1CCCC2 (stereo not given) | -4.6%
O=C(/C=C(O)/C=C/c1ccc(O)cc1)/C=C/c1ccc(O)cc1 | 31.4% (active)
CC1(C(=O)NS(=O)(=O)Cc2cccc(Cl)c2)CCN1C(=O)Cc1ccc(Cl)cc1Cl (stereo not given) | -5.7%
Cc1noc(C)c1CSc1nnc2ccc3ccccc3n12 | -0.1%
Cc1ccc(OCC(=O)N2CCN(C(=O)c3cccnc3)CC2)cc1 | -7.8%
O=C(NCC(c1ccco1)N1CCc2ccccc21)c1cccc(F)c1 (stereo not given) | -3.6%
OCC1(Cc2ccccc2C(F)(F)F)CCN(Cc2cccc3cnccc23)CC1 | -3.3%
CC(C)c1c(O)nc(SCCOc2ccc(Cl)cc2)[nH]c1=O | -0.5%
CCn1c(SCC(=O)Nc2ccc(C)cc2)nc2nc3c(cc2c1=O)CCCC3 | -5.9%
C=C1C(=O)[C@]23C[C@H]1CCC2[C@@]1(C)C(C[C@@H]3O)[C@](C)(C(=O)O)CC[C@@H]1O (stereo not given in full) | 6%
COc1ccc(-n2c(O)c(C=NCC(c3ccco3)N3CCCC3)c3ccccc3c2=O)cc1OC (stereo not given) | 0%

Compound | inhibition
CCCCC(CC)CNCc1cccn1CCN1CCOCC1 (stereo not given) | 9%
O=C(CN1CCN(c2ccccc2O)CC1)NC(=O)NCc1ccccc1 | 50.8% (active)
CCC(=O)N1Cc2cc(C(=O)NCc3cccc(F)c3)nc(-c3cccc(C4=CCCC4)c3)c2[C@H]1CCO | -8.3%
O=C(NNC1=NCCC1)c1cccc(S(=O)(=O)N2CCCCC2)c1 | -3.2%
O=C(C[n+]1cc(Br)cc2ccccc21)c1ccc(F)cc1 | 36.5% (active)
Cc1ccc(NC(=O)C2CCN(S(=O)(=O)c3ccc4c(c3)NC(=O)CO4)CC2)cc1C | 1.3%
O=S(N1CCCCCC1)C12CC3CC(CC(C3)C1)C2 (stereo not given) | -5.3%
CC(=O)c1ccc(N2C(=NC(=O)C(C)C)SC3CS(=O)(=O)CC32)cc1 (stereo not given) | -2.5%
NS(=O)(=O)c1ccc(CCNC(=O)c2ccc(Cl)c(S(=O)(=O)N3CCCCCC3)c2)cc1 | -0.9%
C#CCNC(=O)[C@H](Cc1ccc(C(=O)c2ccccc2)cc1)NC(=O)OC(C)(C)C | -1%
COc1ccccc1OCCC(=O)OCC(=O)NCc1ccccc1 | -1.1%
O=C(O)c1ccc(S(=O)(=O)N2CCC(Cc3ccccc3)CC2)cc1 | -1.5%
Cc1ccc(CSCCNC(=O)CN(c2ccc(F)cc2)S(C)(=O)=O)cc1 | 3%
Cc1c(Cl)c([N+](=O)[O-])nn1CC(=O)NCC1CCCO1 (stereo not given) | -2.9%
Cc1ccc(CSCC2Nc3ccc(C(=O)N4CCN(c5ccc(F)cc5)CC4)cc3NC2=O)cc1 (stereo not given) | -0.9%
O=C(NC1CCCC1)C(c1ccco1)N(C(=O)c1ccco1)c1ccc(F)cc1 (stereo not given) | -0.3%
COc1ccc(-c2[nH][nH]c(=O)c2NC(=O)c2ccc([N+](=O)[O-])cc2)cc1 | 6.4%
CCc1nc2ccc(C(=O)NC3CCN(Cc4ccccc4)CC3)cn2c1N(C)CCN1CCOCC1 | -2.5%
CCOc1ccccc1-c1nc(CN2CCC(C(=O)N3CCOCC3)CC2)c(C)o1 | 0.2%
COc1cc(OC)cc(-c2c(-c3cccs3)c3cc(-c4ccc(OC)cc4F)ccc3n2C)c1 | -3.2%
O=C(NCc1ccccc1Cl)NC(=O)c1csc([N+](=O)[O-])c1 | -4.7%
O=c1oc2ccccc2c(CNc2ccccc2)c1[N+](=O)[O-] | 7.9%
O=[N+]([O-])c1ccc(C(S(=O)(=O)Cc2ccccc2)S(=O)(=O)Cc2ccccc2)cc1 | -1.4%

Compound | inhibition
COc1cc(-c2nc(S(=O)(=O)c3ccc(Cl)cc3)c(N(C)C)o2)cc(OC)c1OC | 0%
Oc1ccccc1N1CCN(C(=S)NCc2ccccc2)CC1 | -2.2%
COc1cc(Cl)ccc1OCc1cc(C(=O)N2CC[C@@H]3CCCC[C@H]3C2)no1 | 0.9%
CCC(=O)Nc1cccc(NC(=O)CSc2nnnn2C2CCCC2)c1 | 3.1%
CC(C)NC(=O)COCc1cc(-c2ccc3c(c2)OCO3)on1 | -4.5%
CN1C(=O)/C(=C\c2ccc(-c3ccccc3)o2)SC1=S | 30.1% (active)
CCOC(=O)C1CCN(Cc2coc3ccc(Cl)cc3c2=O)CC1 | 0.9%
COCCNc1ncnc2c1nc1n2CCCC1 | 0.3%
C=CCNC(=O)/C=C/c1ccc(C(C)C)cc1 | -1.4%
O=[N+]([O-])c1ccc(NC(=S)N2CCN(c3ccccn3)CC2)cc1 | 1.1%
O=C(NN1C(=O)C2CCCCC2C1=O)c1ccco1 (stereo not given) | 15.5%
CCC(CC)C(=O)Nc1cc(C(=O)OC)cc(C(=O)OC)c1 | -1.3%
NC1=NC(=O)S/C1=C\c1ccc(O)cc1 | -0.1%
CCC(C)(C(=O)Nc1ccccc1C)N(C(=O)CNC(C)=O)c1ccc(C)cc1 (stereo not given) | 0.5%
COC(=O)Cc1ccc(N(Cc2ccccc2F)S(=O)(=O)c2ccc(Br)cc2)cc1 | -0.1%
CC(=O)Nc1ccc(Oc2ccc3c(c2)C(=O)NC3=O)cc1 | 30.3% (active)
COc1ccc(C(=O)Nc2nc(-c3ccc(OC)cc3)c(-c3ccc([N+](=O)[O-])cc3)s2)cc1 | 30.1% (active)
CNC(=O)c1nnn(-c2ccccc2)c1C(=O)NC | -0.6%
O=C(Nc1nnc(C2CC2)s1)C1=NN(C2CCS(=O)(=O)C2)C(=O)CC1 (stereo not given) | 1.6%
Cc1cccc(C)c1-n1nnnc1C(CCc1ccccc1)N1CCN(C/C=C/c2ccccc2)CC1 (stereo not given) | -0.9%
Cc1onc(-c2ccccc2Cl)c1C(=O)N(Cc1ccc(N(C)C)cc1)C(C)C | 8.3%

— PubChem BioAssay AID588501 (NMMLSC, 2011)
